Results as given in PubChem BioAssay AID651640 (Broad Institute, 2012).
In all, about 350,000 compounds went through this assay and about 6,000 (1.7%) were called active. Roughly 5% stayed inconclusive and do not appear here. For the sample, actives were picked, then their nearest neighbours and some compounds at random. A number with no mark means an inactive call. Cut-off read from the data, not from the text of the source: active = CPE inhibition above about 20% (passing the limit was not always enough); inconclusive = no clear call, values can overlap the other calls; tested in BHK-21 cells.

Test: protection of cells from dengue 2 killing – plate reader, single concentration, primary screen (AID 651640);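 note: 0% = median of neutral control wells and 100% = median of positive control wells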
Conditions: DENV2-infected cells, cytopathic effect rescue, at 9.99 µM, active compounds read high

Row | SMILES | CPE inhibition
1 | Cc1ccc(-c2cc(=O)c3ccc(Cl)cc3[nH]2)cc1 | 0.541%
2 | Cc1ccc(S(=O)(=O)NCC[C@H]2CC[C@@H](NS(=O)(=O)c3ccccc3Cl)[C@H](CO)O2)cc1 | -7.15%
3 | COc1ccc(NC(=S)Nc2ccc(S(N)(=O)=O)cc2)c(C)c1 | 5.31%
4 | CCOC(=O)/C=C/c1ccc(C(F)(F)F)cc1S(=O)(=O)NC(C)(C)C | 23.6% (active)
5 | COc1ccc(NC(=O)N[C@@H]2CC[C@H](CCn3cc(-c4ccc(OC)cc4)nn3)O[C@@H]2CO)cc1 | 3.46%
6 | COCC(=O)N1CC(=O)N2[C@H](C1)[C@@H](c1ccc(C#Cc3cccc(OC)c3)cc1)[C@@H]2CO | -1.66%
7 | COc1cccc(NC(=O)N(C)C[C@H]2Oc3cc(/C=C/c4ccccc4)ccc3S(=O)(=O)N([C@H](C)CO)C[C@@H]2C)c1 | 1.83%
8 | C[C@H](CO)N1C[C@H](C)[C@H](CN(C)Cc2ccncc2)Oc2cc(-c3cncnc3)ccc2S1(=O)=O | -6.89%
9 | COc1ccccc1-c1sc2ccccc2c1C#CC1(O)CCCCC1 | -3.75%
10 | CCOC(=O)c1cccc(NC(=O)CN2C(=O)C3CC=CCC3C2=O)c1 (stereo not drawn) | 76% (active)
11 | CCOC(=O)[C@]12CCCC=C1N(Cc1ccc3c(c1)OCO3)C(=O)[C@H](CC(=O)NCc1cccs1)C2 | 66.5% (active)
12 | CCS(=O)(=O)Nc1ccc(C(=O)NCCSc2ccccc2)cc1 | 32% (active)
13 | C[C@H](CO)N1C[C@H](C)[C@H](CN(C)S(C)(=O)=O)Oc2ccc(NC(=O)c3ccncc3)cc2CC1=O | -1.49%
14 | C[C@H](O)C#Cc1ccc([C@@H]2[C@@H](CO)N3CCCCN(C(=O)c4ccc(F)cc4)C[C@H]23)cc1 | 4.05%
15 | C[C@H](CO)N1C[C@H](C)[C@H](CN(C)C)Oc2ccc(NC(=O)Cc3ccccc3)cc2CC1=O | 9.5%
16 | CN(C)C(=O)[C@@H]1[C@@H](CO)[C@@H]2Cn3c(ccc(-c4ccccc4)c3=O)[C@@H]2N1CCC(F)(F)F | 3.4%
17 | N#C[C@@H]1[C@@H](c2ccc(C3=CCCC3)cc2)[C@@H](CO)N1C(=O)C1CCCC1 | -3.68%
